The supplement of paper PMC11732987, “Enantioselective OTUD7B fragment discovery through chemoproteomics screening and high-throughput optimisation” (Communications Chemistry, 2025)

Legend:
Experiment in all cases: log2 ratio of Biotin-Ahx-Ub-VS probe labelling (fragment/DMSO); higher = less target engagement (more negative = stronger competition), active = hit call of the paper (q ≤ 0.05, log2 ratio ≤ -1)
Conditions in all cases: compound concentration: 200 uM; treatment time: 3 h
OTUD6B = biological target: T1, OTUD6B (UniProt Q8N6M0)
T1 sequence (whole entry): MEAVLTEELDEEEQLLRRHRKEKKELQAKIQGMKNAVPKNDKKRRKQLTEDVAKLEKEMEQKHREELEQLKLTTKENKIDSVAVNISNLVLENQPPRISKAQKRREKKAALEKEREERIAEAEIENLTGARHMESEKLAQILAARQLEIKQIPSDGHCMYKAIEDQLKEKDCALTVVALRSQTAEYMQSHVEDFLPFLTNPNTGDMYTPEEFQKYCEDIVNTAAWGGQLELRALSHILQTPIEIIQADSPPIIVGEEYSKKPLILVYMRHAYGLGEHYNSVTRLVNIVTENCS
Procedure, shortened: (§1)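 Each value is an average log2 ratio of fragment to vehicle, tested by unpaired t-test. The underlying Spectronaut label-free quantities were global-median-normalised, and only proteins with ≥2 unique peptides were included. Triplicate HEK293T lysate samples (495 µg) were exposed to fragment at 200 µM or vehicle for 3 h, then to Biotin-Ahx-Ub-VS at 0.5 µM final for 1 h, before NeutrAvidin enrichment of labelled DUBs, LysC and trypsin digestion, and diaPASEF LC-MS/MS.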

OTUD7B = biological target: T2, OTUD7B (UniProt Q6GQQ9)
T2 sequence (whole entry): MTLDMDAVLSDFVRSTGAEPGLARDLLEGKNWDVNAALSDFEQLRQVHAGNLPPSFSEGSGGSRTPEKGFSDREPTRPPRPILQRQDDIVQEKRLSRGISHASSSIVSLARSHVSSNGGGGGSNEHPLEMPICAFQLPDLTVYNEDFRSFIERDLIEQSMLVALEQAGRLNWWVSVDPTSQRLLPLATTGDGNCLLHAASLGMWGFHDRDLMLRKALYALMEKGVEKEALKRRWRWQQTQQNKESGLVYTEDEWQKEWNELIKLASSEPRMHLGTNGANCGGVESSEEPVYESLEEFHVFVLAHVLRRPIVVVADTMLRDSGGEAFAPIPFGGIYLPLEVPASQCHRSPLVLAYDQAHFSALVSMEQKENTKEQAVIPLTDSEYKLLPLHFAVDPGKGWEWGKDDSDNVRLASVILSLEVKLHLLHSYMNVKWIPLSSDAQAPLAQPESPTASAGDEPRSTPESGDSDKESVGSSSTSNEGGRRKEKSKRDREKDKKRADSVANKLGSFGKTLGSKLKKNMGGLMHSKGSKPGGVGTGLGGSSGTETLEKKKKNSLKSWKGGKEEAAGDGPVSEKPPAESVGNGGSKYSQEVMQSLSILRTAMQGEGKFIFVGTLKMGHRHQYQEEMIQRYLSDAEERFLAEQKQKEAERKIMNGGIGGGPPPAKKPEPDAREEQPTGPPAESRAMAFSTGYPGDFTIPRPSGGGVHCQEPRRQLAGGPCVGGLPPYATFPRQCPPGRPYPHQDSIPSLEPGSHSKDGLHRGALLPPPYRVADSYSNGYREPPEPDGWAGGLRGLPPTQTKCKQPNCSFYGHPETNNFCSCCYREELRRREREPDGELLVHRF
Procedure, shortened: as §1

PRPF8 = PRPF8 (UniProt Q6P2Q9)
Procedure, shortened: as §1

PSMD7 = biological target: T3, PSMD7 (UniProt P51665)
T3 sequence (whole entry): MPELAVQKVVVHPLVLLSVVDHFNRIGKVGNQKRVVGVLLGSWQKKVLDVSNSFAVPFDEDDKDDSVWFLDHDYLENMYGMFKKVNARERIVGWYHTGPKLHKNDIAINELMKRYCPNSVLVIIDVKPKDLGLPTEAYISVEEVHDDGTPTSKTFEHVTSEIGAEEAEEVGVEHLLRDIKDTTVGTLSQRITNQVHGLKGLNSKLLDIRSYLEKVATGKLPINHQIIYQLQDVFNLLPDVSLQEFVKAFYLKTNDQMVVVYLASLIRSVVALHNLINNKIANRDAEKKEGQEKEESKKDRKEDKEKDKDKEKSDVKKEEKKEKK
Procedure, shortened: as §1

UCHL1 = UCHL1 (UniProt P09936)
Chain of UCHL1 (P09936 whole entry, looked up): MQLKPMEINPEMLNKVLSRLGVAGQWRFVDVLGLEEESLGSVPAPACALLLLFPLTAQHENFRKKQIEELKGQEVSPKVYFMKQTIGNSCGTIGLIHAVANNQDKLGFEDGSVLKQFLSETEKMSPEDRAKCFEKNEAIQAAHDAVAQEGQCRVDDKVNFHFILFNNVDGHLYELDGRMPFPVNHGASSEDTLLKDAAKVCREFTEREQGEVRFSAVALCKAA
Procedure, shortened: as §1

UCHL3 = biological target: T4, UCHL3 (UniProt P15374)
T4 sequence (whole entry): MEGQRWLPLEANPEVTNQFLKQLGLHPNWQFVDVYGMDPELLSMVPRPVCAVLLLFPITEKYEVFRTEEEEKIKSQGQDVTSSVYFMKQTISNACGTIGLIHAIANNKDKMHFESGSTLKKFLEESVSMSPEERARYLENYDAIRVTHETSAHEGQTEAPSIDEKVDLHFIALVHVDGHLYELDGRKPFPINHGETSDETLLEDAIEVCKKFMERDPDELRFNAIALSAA
Procedure, shortened: as §1

UCHL5 = biological target: T5, UCHL5 (UniProt Q9Y5K5)
T5 sequence (whole entry): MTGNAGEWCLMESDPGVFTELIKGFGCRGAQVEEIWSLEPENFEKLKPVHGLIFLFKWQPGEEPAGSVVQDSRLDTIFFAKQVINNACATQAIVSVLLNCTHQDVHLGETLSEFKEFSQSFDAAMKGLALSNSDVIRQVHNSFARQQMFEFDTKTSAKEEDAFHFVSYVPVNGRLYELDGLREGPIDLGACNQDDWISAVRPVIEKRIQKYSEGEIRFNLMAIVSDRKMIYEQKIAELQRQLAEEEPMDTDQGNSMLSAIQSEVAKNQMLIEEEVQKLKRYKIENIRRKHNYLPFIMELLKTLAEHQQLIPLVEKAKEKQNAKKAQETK
Procedure, shortened: as §1

USP10 = USP10 (UniProt Q14694)
Chain of USP10 (Q14694 whole entry): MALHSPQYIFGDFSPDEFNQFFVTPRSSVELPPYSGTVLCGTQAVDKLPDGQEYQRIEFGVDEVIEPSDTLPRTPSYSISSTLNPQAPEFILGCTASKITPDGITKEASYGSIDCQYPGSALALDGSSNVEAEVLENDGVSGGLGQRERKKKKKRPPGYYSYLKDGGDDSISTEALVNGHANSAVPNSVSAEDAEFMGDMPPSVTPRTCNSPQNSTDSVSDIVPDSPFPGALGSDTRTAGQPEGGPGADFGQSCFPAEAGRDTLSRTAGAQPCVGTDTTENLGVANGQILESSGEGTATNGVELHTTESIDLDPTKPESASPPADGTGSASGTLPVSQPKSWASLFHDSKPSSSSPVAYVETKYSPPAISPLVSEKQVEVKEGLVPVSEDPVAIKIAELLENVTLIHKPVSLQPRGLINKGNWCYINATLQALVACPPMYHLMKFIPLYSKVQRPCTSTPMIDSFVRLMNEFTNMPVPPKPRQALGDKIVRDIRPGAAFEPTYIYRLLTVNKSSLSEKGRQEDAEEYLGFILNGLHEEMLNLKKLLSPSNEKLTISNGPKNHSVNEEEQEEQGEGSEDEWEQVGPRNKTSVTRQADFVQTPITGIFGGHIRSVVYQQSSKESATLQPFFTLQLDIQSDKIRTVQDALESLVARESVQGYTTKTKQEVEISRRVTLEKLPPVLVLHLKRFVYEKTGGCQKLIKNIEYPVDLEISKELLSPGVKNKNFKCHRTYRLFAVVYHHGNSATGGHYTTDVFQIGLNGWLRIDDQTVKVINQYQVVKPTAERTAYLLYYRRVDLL
Procedure, shortened: as §1

USP15 = biological target: T6, USP15 (UniProt Q9Y4E8)
T6 sequence (whole entry): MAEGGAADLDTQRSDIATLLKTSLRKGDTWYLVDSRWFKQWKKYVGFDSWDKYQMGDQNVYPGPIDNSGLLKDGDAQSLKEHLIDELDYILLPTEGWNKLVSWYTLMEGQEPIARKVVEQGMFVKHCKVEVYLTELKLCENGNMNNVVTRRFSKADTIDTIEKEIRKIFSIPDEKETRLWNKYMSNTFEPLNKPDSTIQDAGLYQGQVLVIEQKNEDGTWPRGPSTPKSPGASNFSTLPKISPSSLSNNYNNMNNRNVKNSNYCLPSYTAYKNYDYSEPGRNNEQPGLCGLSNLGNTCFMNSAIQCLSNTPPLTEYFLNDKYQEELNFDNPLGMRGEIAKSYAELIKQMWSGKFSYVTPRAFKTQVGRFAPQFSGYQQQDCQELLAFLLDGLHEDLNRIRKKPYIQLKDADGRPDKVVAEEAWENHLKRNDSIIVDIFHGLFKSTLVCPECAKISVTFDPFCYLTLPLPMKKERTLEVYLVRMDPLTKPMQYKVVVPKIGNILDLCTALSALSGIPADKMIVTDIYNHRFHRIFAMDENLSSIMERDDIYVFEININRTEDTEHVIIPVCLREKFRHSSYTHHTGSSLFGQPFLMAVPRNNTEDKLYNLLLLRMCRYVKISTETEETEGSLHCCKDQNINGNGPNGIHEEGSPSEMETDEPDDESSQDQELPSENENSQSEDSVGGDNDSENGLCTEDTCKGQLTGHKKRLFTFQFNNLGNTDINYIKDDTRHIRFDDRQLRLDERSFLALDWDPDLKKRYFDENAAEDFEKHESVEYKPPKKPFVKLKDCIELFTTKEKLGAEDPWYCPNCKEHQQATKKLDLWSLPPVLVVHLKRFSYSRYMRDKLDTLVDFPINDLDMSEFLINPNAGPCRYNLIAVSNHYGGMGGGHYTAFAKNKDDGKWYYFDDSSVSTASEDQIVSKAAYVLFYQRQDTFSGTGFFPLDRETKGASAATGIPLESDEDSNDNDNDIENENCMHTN
Procedure, shortened: as §1

USP16 = USP16 (UniProt Q9Y5T5)
Chain of USP16 (Q9Y5T5 whole entry, looked up): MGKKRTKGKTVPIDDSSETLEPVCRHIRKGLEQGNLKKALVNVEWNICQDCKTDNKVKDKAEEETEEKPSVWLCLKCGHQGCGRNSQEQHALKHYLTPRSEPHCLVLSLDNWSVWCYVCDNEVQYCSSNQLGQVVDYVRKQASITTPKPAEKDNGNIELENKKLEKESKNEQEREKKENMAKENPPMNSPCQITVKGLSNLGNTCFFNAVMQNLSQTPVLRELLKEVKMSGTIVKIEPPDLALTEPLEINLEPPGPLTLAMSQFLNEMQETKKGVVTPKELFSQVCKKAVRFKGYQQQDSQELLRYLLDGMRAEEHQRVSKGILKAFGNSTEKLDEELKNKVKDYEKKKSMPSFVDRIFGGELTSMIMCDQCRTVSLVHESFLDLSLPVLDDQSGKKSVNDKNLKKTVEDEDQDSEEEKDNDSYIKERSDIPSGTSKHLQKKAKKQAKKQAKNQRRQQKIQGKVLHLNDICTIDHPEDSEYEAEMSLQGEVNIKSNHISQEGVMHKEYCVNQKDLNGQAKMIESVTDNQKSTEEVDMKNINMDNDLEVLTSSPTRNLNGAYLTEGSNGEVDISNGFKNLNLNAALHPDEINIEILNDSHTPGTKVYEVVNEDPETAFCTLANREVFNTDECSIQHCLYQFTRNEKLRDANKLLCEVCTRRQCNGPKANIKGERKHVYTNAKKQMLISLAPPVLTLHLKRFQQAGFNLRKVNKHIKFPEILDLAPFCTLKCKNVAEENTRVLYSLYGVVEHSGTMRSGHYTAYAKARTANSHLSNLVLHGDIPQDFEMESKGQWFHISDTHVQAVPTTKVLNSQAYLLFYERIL
Procedure, shortened: as §1

Measured: log2 ratio of Biotin-Ahx-Ub-VS probe labelling

O=C(CCl)Nc1ccc(F)cc1F
inactive: OTUD6B -0.161 | OTUD7B -0.881 | PRPF8 -0.105 | PSMD7 -0.179 | UCHL3 0.078 | UCHL5 -0.242 | USP10 -0.129 | USP15 -0.34 | USP16 0.0073
active: UCHL1 -1.47
